Several values for one entry are separate records, joined by “and”; a condition that tells them apart may be missing. Equal entries are not always repeated. Results filed as inconclusive are left out. Activity calls are given as the source filed them. Unless noted, the call rests on the fitted dose curve; in most records, active means well fitted curve in the direction sought with a large enough effect; inconclusive means small, poorly fitted or top-dose-only effect, or another doubt; inactive means no such curve, though single readings can be large; an effect the other way counts as inactive or inconclusive.

The results in this text go back to PubChem BioAssay (NCATS).

Assay [1] can be described thus: Primary qHTS for inhibitors of nuclear receptor binding SET domain protein 2 (NSD2) in an RCH-ACV wild type WT cells (2C) (AID 1645877). Further: potency means the concentration at half of the fitted maximal effect; nearly all actives have a fitted effect of over 70% in size.
Assay [2] addresses Glutathione peroxidase 1 (Homo sapiens) (UniProt P07203). Description: Primary qHTS Assay for Inhibitors of Recombinant Selenoprotein Glutathione Peroxidase 1 (GPX1) (AID 1845191). Further: nearly all actives have a fitted effect of over 65% in size. Further: potency means the concentration at half of the fitted maximal effect. The method in brief:
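GR-coupled readout: NADPH consumption tracked by fluorescence, ex 340/em 450 nm, at t=0 and after 15 min at RT. Final mix 10 nM GPX1, 1 mM GSH, 0.5 mM CHP, 0.5 mM NADPH, 100 nM GR, 0.01% BSA, following 30 min enzyme–compound preincubation.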

The target in assay [3] is Phospholipid hydroperoxide glutathione peroxidase GPX4 (Homo sapiens) (UniProt P36969). Briefly: Primary qHTS Assay for Inhibitors of Recombinant Selenoprotein Glutathione Peroxidase 4 (GPX4) (AID 1845192). Further: potency means the concentration at half of the fitted maximal effect; nearly all actives have a fitted effect of over 65% in size. The method in brief:
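Steps: GPX4 plus compound, 30 min RT; add GR/GSH/NADPH master mix; start with cumene hydroperoxide; read 340/450 nm fluorescence at 0 and 15 min. Finals were 200 nM GPX4, 1 mM GSH, 0.5 mM CHP, 0.5 mM NADPH, 100 nM GR.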
(In general: Quantitative high-throughput screening tests each substance at several concentrations.)

The nature of assay [4]: qHTS drug screen for cell cycle checkpoint inhibitors in PARPi-resistant BRCA-mutant ovarian cancer cell lines. (AID 1963452; calls by dose curve). The settings on record: PEO1/OlaR viability, CellTiter-Glo luminescence, 96 h, stronger effect = lower value. The method in brief: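 PEO1, PEO4 and PEO1/OlaR ovarian cancer cells, 600 per well, exposed 96 h at 37C to a dilution series. Viability read by CellTiter-Glo luminescence, normalized to DMSO and empty wells; activity summarized as Z-AUC.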

The target of assay [5] is Rap guanine nucleotide exchange factor 3 (Homo sapiens) (UniProt O95398). Briefly: Confirmatory qHTS for antagonist of cAMP-regulated guanine nucleotide exchange factor 3 (EPAC1) (AID 1645880). Further: nearly all actives have a fitted effect of over 55% in size. Further: potency means the concentration at half of the fitted maximal effect. The method in brief: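 Released BODIPY-GDP fluoresces less than Rap1-bound BODIPY-GDP; the signal is followed at 480/540 nm at 5-min intervals over 30 min, after 5 min at room temperature. Reactions contain 100 nM EPAC1, 250 nM RAP1B-BODIPY-GDP and 50 uM GDP; results are normalized to ATA and DMSO.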

For assay [6] the target is unchanged. Briefly: Confirmatory qHTS for agonist of cAMP-regulated guanine nucleotide exchange factor 3 (EPAC1) (AID 1645881). Further: nearly all actives have a fitted effect of over 75% in size. Further: potency means the concentration at half of the fitted maximal effect.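 On activation: EPAC1 catalysed release of BODIPY-GDP from Rap1B seen as fluorescence loss; 100% = effect of cAMP agonist control.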
In assay [7] the target is Rap guanine nucleotide exchange factor 4 (Homo sapiens) (UniProt Q8WZA2). Description: Confirmatory qHTS for agonist of cAMP-regulated guanine nucleotide exchange factor 4 (EPAC2) (AID 1645884).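 Further: nucleotide exchange releases bodipy-GDP from Rap1 and this lowers its fluorescence; nearly all actives have a fitted effect of over 65% in size.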 Further: potency means the concentration at half of the fitted maximal effect. On activation: on the % scale 0 is the no-effect control and ±100 the full control effect.
Assay [8] shares this target. Description: Confirmatory qHTS for antagonist of cAMP-regulated guanine nucleotide exchange factor 4 (EPAC2) (AID 1645885). Further: nearly all actives have a fitted effect of over 25% in size. Further: potency means the concentration at half of the fitted maximal effect.

Chain of Rap guanine nucleotide exchange factor 4 (Homo sapiens) (Q8WZA2 whole entry, looked up): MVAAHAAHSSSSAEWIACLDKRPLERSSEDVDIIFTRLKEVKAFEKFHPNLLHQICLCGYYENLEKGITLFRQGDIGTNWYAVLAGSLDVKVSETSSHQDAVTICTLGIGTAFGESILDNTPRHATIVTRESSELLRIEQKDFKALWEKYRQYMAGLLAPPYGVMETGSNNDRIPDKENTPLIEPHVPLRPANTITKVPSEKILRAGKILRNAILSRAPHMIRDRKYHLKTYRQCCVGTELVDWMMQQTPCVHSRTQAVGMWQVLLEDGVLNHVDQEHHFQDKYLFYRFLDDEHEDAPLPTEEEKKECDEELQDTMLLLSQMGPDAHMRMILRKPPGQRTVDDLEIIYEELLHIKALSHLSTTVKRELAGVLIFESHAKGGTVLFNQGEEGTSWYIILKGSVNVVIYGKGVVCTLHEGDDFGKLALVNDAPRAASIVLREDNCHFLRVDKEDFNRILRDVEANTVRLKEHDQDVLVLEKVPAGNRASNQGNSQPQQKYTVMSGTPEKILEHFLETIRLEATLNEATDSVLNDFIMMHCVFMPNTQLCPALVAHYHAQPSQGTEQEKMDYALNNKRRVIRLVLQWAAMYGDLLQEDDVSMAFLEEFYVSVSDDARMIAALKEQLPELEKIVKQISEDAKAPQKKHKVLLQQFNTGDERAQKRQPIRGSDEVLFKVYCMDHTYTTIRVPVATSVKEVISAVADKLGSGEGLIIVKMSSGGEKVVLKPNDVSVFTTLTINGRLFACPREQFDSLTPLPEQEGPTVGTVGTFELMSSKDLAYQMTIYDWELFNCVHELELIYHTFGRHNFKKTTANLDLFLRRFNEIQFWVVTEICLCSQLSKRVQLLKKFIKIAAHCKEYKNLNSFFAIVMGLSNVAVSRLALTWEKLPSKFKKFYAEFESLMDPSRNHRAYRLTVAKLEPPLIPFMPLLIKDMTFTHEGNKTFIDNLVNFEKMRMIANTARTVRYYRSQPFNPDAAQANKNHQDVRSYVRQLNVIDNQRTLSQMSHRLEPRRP
Chain of Phospholipid hydroperoxide glutathione peroxidase GPX4 (Homo sapiens) (P36969 whole entry, looked up): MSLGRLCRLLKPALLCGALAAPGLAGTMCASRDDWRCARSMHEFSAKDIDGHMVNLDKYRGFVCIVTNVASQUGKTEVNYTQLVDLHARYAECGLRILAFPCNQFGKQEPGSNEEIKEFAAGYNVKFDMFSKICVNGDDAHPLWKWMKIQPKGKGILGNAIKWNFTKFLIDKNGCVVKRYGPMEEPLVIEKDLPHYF
Chain of Rap guanine nucleotide exchange factor 3 (Homo sapiens) (O95398 whole entry, looked up): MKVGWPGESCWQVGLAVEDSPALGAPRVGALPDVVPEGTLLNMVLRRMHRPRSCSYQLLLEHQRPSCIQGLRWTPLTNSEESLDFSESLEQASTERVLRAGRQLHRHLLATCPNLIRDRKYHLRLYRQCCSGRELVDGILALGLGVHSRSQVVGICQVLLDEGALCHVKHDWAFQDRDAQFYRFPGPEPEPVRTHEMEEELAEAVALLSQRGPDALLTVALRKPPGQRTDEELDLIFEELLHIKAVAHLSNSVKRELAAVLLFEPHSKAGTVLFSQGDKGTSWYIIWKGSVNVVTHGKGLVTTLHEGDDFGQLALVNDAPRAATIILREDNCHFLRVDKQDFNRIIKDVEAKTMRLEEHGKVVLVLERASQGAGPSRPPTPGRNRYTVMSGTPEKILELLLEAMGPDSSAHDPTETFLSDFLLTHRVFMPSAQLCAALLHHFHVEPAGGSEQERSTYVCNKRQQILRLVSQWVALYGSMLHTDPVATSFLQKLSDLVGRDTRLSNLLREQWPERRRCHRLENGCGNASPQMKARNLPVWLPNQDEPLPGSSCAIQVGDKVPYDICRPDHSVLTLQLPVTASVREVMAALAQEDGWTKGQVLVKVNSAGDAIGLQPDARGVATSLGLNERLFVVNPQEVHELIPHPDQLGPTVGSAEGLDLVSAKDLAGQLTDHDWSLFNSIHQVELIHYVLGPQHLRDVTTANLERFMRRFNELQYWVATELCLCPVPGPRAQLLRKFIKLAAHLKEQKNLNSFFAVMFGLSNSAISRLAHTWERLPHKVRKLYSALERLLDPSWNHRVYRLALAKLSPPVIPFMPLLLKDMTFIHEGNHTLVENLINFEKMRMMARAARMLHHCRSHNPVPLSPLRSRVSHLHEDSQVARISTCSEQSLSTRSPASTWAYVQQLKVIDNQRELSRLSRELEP
Chain of Glutathione peroxidase 1 (Homo sapiens) (P07203 whole entry, looked up): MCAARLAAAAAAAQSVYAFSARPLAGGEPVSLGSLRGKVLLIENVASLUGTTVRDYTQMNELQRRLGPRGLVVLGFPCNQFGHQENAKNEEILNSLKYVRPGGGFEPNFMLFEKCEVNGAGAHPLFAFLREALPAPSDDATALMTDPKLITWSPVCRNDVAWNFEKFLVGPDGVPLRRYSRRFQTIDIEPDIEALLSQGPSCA

Take `COC(=O)N[C@H](C(=O)N1CCC[C@H]1c1ncc(-c2ccc(-c3ccc(-c4cnc([C@@H]5CCCN5C(=O)[C@@H](NC(=O)OC)C(C)C)[nH]4)cc3)cc2)[nH]1)C(C)C`: the Potency was 20.9 µM (active) in assay [1]; 16.1 µM (active) in assay [2]; 18 µM (active) and 20 µM (active) in assay [3].
Take `CC/C(=C(/c1ccc(/C=C/C(=O)O)cc1)c1ccc2[nH]ncc2c1)c1ccc(F)cc1Cl`: the Potency is 23.5 µM (active) in assay [1] and 4.04 µM (active) in assay [3]. Besides, the Potency result in assay [2] was “inactive”. Further, the Z-AUC was 1.39 (inactive) in assay [4], 0.628 in assay [4] (measured here: PEO1 parental Z-AUC) and -0.0261 in assay [4] (measured here: PEO4 Z-AUC).
Take `O=C1CCN(Cc2ccccc2)CCN1[C@H](COc1ccccc1)Cc1ccccc1`: the Potency result in assay [5] and in assay [6] was “inactive” each time.
Take `CN(C)c1ccc(/C=C/c2c(Cl)cnc3ccccc23)cc1`: the Potency entry in assay [5] and in assay [6] was “inactive” each time.
In the case of `COc1cccc(CN(C)C(=O)c2cnn(-c3ncc4c(n3)-c3ccccc3CCC4)c2C)c1`, the Potency entry in assay [5], in assay [6] and in assay [7] was “inactive” each time.
For the compound `Cc1cccc(N(C(=O)c2csnn2)C(C(=O)NCc2ccccc2)c2cccs2)c1` (stereo not given), the Potency result in assay [5], in assay [6] and in assay [7] was “inactive” each time.
On to `Cc1ccc(S(=O)(=O)N2[C@@H](c3ccc(C(C)(C)C)cc3)C(C(=O)O)=CC[C@H]2c2ccc(C(C)C)cc2)cc1`, for which the Potency in assay [5] was 19 µM (active). Moreover, the Potency entry in assay [6], in assay [7] and in assay [8] was “inactive” in each case.
For `Cc1ccc(C2SCC(=O)N2Cc2ccccc2)cc1` (stereo not given), the Potency entry in assay [5], in assay [6] and in assay [7] was “inactive” throughout.
In the case of `CCOC(=O)C1CCCN(C(=O)c2cnn(-c3nccc(-c4cc(C)sc4C)n3)c2C)C1` (stereo not given), the Potency entry in assay [5], in assay [6] and in assay [7] was “inactive” throughout.
On to `Cc1cc(C)cc(NC(=O)c2sc3nc(-c4ccccc4)cn3c2C)c1`, for which the Potency entry in assay [5], in assay [6] and in assay [7] was “inactive” throughout.
In the case of `Nc1ccn(C2C=CC(CO)O2)c(=O)n1` (stereo not given), the Potency entry in assay [5], in assay [6], in assay [7] and in assay [8] was “inactive” throughout.
As to `CCCCN(Cc1ccc(C(=O)N[C@H](C(=O)O)C(C)C)cc1)C(=O)C(c1ccccc1)c1ccccc1`, the Potency result in assay [5], in assay [6] and in assay [8] was “inactive” throughout. Also, the activation in assay [7] was 8.93% [at 17.1 µM, percent relative to cAMP agonist control] (inactive).
In the case of `CC(=O)c1ccc(NC(=O)CC2Nc3cccc4cccc(c34)NC2=O)cc1` (stereo not given), in assay [5], the Potency was 75.7 µM (active). For the same compound, the Potency entry in assay [6], in assay [7] and in assay [8] was “inactive” in each case.
With `CN(CCc1ccccc1)C(=O)c1cc(COc2cccc(C(F)(F)F)c2)on1`, the Potency result in assay [5], in assay [6] and in assay [7] was “inactive” throughout.
In the case of `O=C(C[n+]1cccc2cc(Cl)ccc21)c1ccc(Br)cc1`, the Potency entry in assay [5], in assay [6], in assay [7] and in assay [8] was “inactive” in each case.
For `COc1ccc(NC(=O)c2c[nH]n3c(=O)cc(C4CCN(C(=O)OC(C)(C)C)CC4)nc23)cc1Cl`, in assay [5], the Potency was 67.5 µM (active). In addition, the Potency result in assay [6], in assay [7] and in assay [8] was “inactive” in each case.
With `COc1ccccc1N1CCN(c2ccc3c(c2)S(=O)(=O)c2cccc(C(=O)NCC4CC4)c2C3=O)CC1`, the Potency result in assay [5], in assay [6], in assay [7] and in assay [8] was “inactive” in each case.
`O=C(CSc1nc2c([nH]c3ccccc32)c(=O)n1-c1ccccc1F)Nc1cccc(Cl)c1`: the Potency result in assay [5], in assay [6], in assay [7] and in assay [8] was “inactive” each time.
For the compound `OC1(c2ccccc2)CC(c2ccccc2)c2ccccc2O1` (stereo not given), the Potency entry in assay [5], in assay [6] and in assay [8] was “inactive” in each case. Also, in assay [7], the activation was 1.28% [at 17.1 µM, percent relative to cAMP agonist control] (inactive).
With `O=C1N=c2ccccc2=C1c1sc(Nc2ccc(O)cc2)nc1O`, in assay [5], the Potency was 30.1 µM (active). Also, the Potency result in assay [6], in assay [7] and in assay [8] was “inactive” throughout.
Consider `COc1ccc(N2CCN(C3CCCCC3NS(=O)(=O)c3ccccc3)CC2)cc1` (stereo not given), for which the Potency result in assay [5], in assay [6] and in assay [7] was “inactive” throughout. For the same compound, the Potency in assay [8] is 16.9 µM (active).
In the case of `C(=C\c1ccnc2ccccc12)/c1ccc2ccccc2n1`, the Potency entry in assay [5], in assay [6] and in assay [7] was “inactive” in each case.
For the compound `CC(C)C[C@@H](COc1ccccc1)N1CCN(Cc2ccccc2)CCC1=O`, the Potency entry in assay [5], in assay [6] and in assay [7] was “inactive” throughout. Further, in assay [8], the Potency is 62.2 µM (active).
As for `CN(c1ccc(C(=O)NCc2ccc3c(c2)OCO3)cc1)S(=O)(=O)c1ccccc1`, the Potency entry in assay [5], in assay [6], in assay [7] and in assay [8] was “inactive” in each case.
For the compound `COc1cc2c3nnc(-c4ccccc4)c-3cn(Cc3ccc(F)cc3)c2cc1OC`, the Potency entry in assay [5], in assay [6], in assay [7] and in assay [8] was “inactive” in each case.
With `Cc1ccc(C)c(N2CCN(C(=O)CCc3nc(-c4ccc(Cl)cc4)no3)CC2)c1`, the Potency result in assay [5], in assay [6], in assay [7] and in assay [8] was “inactive” throughout.
In the case of `CC(C)N(C(=O)Nc1ccc2nsnc2c1)C(C)C`, in assay [5], the Potency is 22.4 µM (active). The Potency result in assay [6] and in assay [8] was “inactive” throughout. For the same compound, the activation in assay [7] was 2.55% [at 17.1 µM, percent relative to cAMP agonist control] (inactive).
As for `O=C1[C@H](Cc2ccccc2)NCCCC[C@H](c2ccco2)N1Cc1ccccc1`, the Potency result in assay [5], in assay [6], in assay [7] and in assay [8] was “inactive” in each case.
For the compound `Cc1cc(C(=O)NCc2nc(-c3cccc(NC(=O)c4ccccc4)c3)oc2C)nc(C)n1`, the Potency result in assay [5], in assay [6] and in assay [7] was “inactive” each time.
Consider `O=c1c2ccccc2oc2ccc(Oc3ccccc3)cc12`, for which the Potency result in assay [5], in assay [6] and in assay [7] was “inactive” each time.
For the compound `Nc1ccc(-c2c3ccc(=O)cc-3oc3cc(O)ccc23)c(C(=O)O)c1`, the Potency entry in assay [5] and in assay [8] was “inactive” in each case. For the same compound, the Potency in assay [6] and in assay [7] was 100 µM (active) in each case.
As to `CN(C)c1ccc(/C=C/c2ccnc3ccc(F)cc23)cc1`, the Potency entry in assay [5], in assay [6], in assay [7] and in assay [8] was “inactive” in each case.
In the case of `CCc1ccccc1NC(=O)c1oc(=O)c2ccccc2c1-c1ccccc1`, the Potency entry in assay [5], in assay [6], in assay [7] and in assay [8] was “inactive” in each case.
